# Reference: PubChem BioAssay AID434989 (The Scripps Research Institute Molecular Screening Center, 2010)
# The whole screen tested about 330,000 compounds, of which about 1,400 (0.42%) were called active.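 Rule for the calls: active = inhibition above its plate's threshold, mean inhibition of all tested compounds on the plate plus 3 SD (cut at about 37% in these data); inactive = the rest.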 What follows is part of a selection rich in actives, with near analogues and random picks from the rest.
# Target: Orexin/Hypocretin receptor type 1 (Homo sapiens) (UniProt O43613)
# Assay: OX1R (HCRTR1) antagonists, primary screen, fluorescence, CHO/OX1R cells, Fluo-8 calcium, orexin A (AID 434989);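 note: 0% = orexin A challenge wells and 100% = SB-334867-A antagonist wells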
# Conditions: Fluo-8 calcium fluorescence, at 5 µM, hits give high values
# Sequence of Orexin/Hypocretin receptor type 1 (Homo sapiens) (O43613 whole entry, looked up): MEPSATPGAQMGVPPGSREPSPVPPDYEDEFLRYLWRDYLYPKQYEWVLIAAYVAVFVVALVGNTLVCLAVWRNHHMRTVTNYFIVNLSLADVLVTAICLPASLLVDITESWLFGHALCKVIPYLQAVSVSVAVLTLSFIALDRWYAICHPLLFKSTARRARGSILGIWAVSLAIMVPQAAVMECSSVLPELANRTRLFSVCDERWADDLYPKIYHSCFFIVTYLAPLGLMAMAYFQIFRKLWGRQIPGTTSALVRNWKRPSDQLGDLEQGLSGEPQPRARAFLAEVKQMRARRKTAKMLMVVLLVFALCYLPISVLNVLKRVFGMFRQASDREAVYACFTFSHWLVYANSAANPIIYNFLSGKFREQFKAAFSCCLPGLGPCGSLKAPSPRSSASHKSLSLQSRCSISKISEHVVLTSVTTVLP
row,Structure (SMILES),inhibition
1,COc1ccc(C(=O)C(C)OC(=O)c2cccc(S(=O)(=O)Nc3c(C)n(C)n(-c4ccccc4)c3=O)c2)cc1 (stereo unspecified),-5.98% (inactive)
2,C/C(N)=C(/C#N)C(=O)COC(=O)c1cc(-c2ccccc2)nc2ccc(Br)cc12,5.4% (inactive)
3,CC(C)(C)OC(=O)C1=C(CO)CS[C@@H]2[C@H](NC(=O)Cc3ccccc3)C(=O)N12,1.11% (inactive)
4,Cc1nn(-c2ccccc2)nc1C(=O)OCC(=O)N1CCCCC1C (stereo unspecified),-14.9% (inactive)
5,Cc1ccc(NC(=O)COC(=O)C2CC2)cc1S(=O)(=O)N1CCOCC1,0.29% (inactive)
6,COc1cccc(/C=N/Nc2cc(C)nc(-c3ccccc3O)n2)c1O,93.8% (active)
7,CC(NC(=O)COC(=O)Cn1cc(C(F)(F)F)ccc1=O)c1ccccc1 (stereo unspecified),-5.69% (inactive)
8,CCCSc1ccc([C@H]2N[C@@](Cc3ccccc3)(C(=O)OC)[C@H]3C(=O)N(C)C(=O)[C@@H]23)cc1,-27.9% (inactive)
9,O=C1N[C@H](Cc2c[nH]c3ccccc23)COC(=O)[C@H](Cc2ccc(F)cc2)C/C=C\C[C@H]1CC(=O)N(CCO)Cc1ccccc1,-2.05% (inactive)
10,CCC1CCCCN1C(=S)NC(=O)c1ccco1 (stereo unspecified),5.19% (inactive)
11,CN(C)S(=O)(=O)c1cccc(NC(=O)Cc2ccsc2)c1,-7.6% (inactive)
12,O=C(COC(=O)COc1ccccc1F)Nc1cccc(S(=O)(=O)N2CCCCC2)c1,-27.3% (inactive)
13,COC(=O)Cn1cc(/C=C/[N+](=O)[O-])c2ccccc21,-4.68% (inactive)
14,CCN(CC(=O)Nc1ccccc1OC)C(=O)Cn1cnc2ccccc2c1=O,-15.9% (inactive)
15,CNS(=O)(=O)c1ccc(N2CCCC2=O)c([N+](=O)[O-])c1,-6.08% (inactive)
16,CCC(C(=O)Nc1ccc2c(c1)OCCO2)c1ccccc1 (stereo unspecified),3.71% (inactive)
17,COCCn1c(C)cc(C(=O)CN2c3cccc4cccc(c34)S2(=O)=O)c1C,-15.1% (inactive)
18,CN(Cc1ccccc1)C(=O)COC(=O)/C=C/c1ccc2c(c1)OCO2,-11.9% (inactive)
19,O=C1[C@@H](c2ccccc2)[C@@H](c2ccccc2)N1c1cccnc1,42.8% (inactive)
20,Cc1cccc(NC(=O)Nc2cccc(Oc3c(F)c(F)c(F)c(F)c3F)c2)c1,50.4% (active)
21,CC(C)(C)OC(=O)C[C@@H]1C/C=C\C[C@@H](CC(=O)N(CCO)Cc2ccccc2)C(=O)N[C@H](Cc2ccccc2)COC1=O,-33.6% (inactive)

row,Structure (SMILES),inhibition
1,COC(=O)[C@@]1(C)[C@H]2C(=O)N(Cc3ccccc3)C(=O)[C@H]2[C@H]2CN=C(SCC3CC3)N21,-26.2% (inactive)
2,Cc1ccccc1OCC(=O)Nc1ccc2c(c1)ncn2C,-11.8% (inactive)
3,O=C1NC(Cc2ccc(O)cc2)c2nc3ccc(Cl)cc3c(=O)n2-c2ccccc21 (stereo unspecified),-10% (inactive)
4,Cc1ccc(S(=O)(=O)NC[C@H]2O[C@@H](n3cnc4c(N)ncnc43)[C@H](O)[C@@H]2O)s1,-0.44% (inactive)
5,Nc1nc(COC(=O)CCC(=O)c2ccc(Cl)cc2)nc(Nc2ccccc2)n1,67.8% (active)
6,Cc1cccc(OCC(=O)OCC(=O)Nc2ccc(Cl)cn2)c1,-10.8% (inactive)
7,COc1ccc(NS(=O)(=O)c2ccc(NC(=S)NC(=O)CC(C)C)cc2)cc1,50.3% (active)
8,O=C(COc1ccc(Cl)cc1)NC(=S)Nc1ccccc1N1CCOCC1,-46.4% (inactive)
9,CC1(C)C=Cc2c(ccc3c2OC[C@@H](c2ccc(O)cc2O)C3)O1,47.2% (active)
10,CC(C)N(C(=O)[C@H]1C[C@H](CC(=O)NC(C)(C)C)C(=O)N2CCc3c([nH]c4ccc(Cl)cc34)[C@]12C)C(C)C,-33.8% (inactive)
11,Cn1nnnc1SCC(=O)Nc1nc2ccccc2s1,-5.36% (inactive)
12,COc1ccc(C2=Nn3c(nnc3-c3ccccc3OC)SC2)cc1OC1CCCC1,-19.5% (inactive)
13,C[C@H](CO)N1C[C@H](C)[C@@H](CN(C)S(=O)(=O)c2ccc(F)cc2)Oc2c(NC(=O)Nc3ccccc3)cccc2C1=O,-5.33% (inactive)
14,CCN([C@H](CO)C(C)C)S(=O)(=O)c1ccccc1Br,1.51% (inactive)
15,Cn1c(/C(C#N)=C2/CCCCCN2)nc2ccccc21,-27.9% (inactive)
16,CCOC(=O)N1CCN(C(=O)C2CCN(c3ncnc4c3sc3cccc(F)c34)CC2)CC1,65.7% (active)
17,CCN(CC)CCCNC(=O)CCc1ccccc1,-15% (inactive)
18,CCC(C(=O)Nc1ccc(C(C)C)cc1)c1ccccc1 (stereo unspecified),62.9% (active)
19,CN(C(=O)CN(CCO)CC(=O)N(C)C(C)(C)Cc1ccccc1)C(C)(C)Cc1ccccc1,68.2% (active)
20,CCN1/C(=C\c2ccc3ccccc3[n+]2CC)Sc2cc(C)ccc21,54.6% (active)
